Results taken from PubChem BioAssay (NCATS).
Several values for one entry are separate records, joined by “and”; a condition that tells them apart may be missing. Equal values may be shown once. Records with an inconclusive call do not appear. Some compounds were tested as several samples or in several runs, with calls that do not always agree. Activity calls are given as the source filed them. Calls follow the shape of the dose curve; as a rule, active = well fitted curve in the direction sought with a large enough effect; inconclusive = small, poorly fitted or top-dose-only effect, or another doubt; inactive = no such curve, though single readings can be large; an effect the other way counts as inactive or inconclusive.

Experiments:
CRL-7250 [1] = test: Cytotoxic Profiling of Annotated Libraries Using Quantitative High-Throughput Screening (AID 1296008); conditions: Five cell lines viability, CellTiter-Glo ATP luminescence, 48-72 h; max response: active compounds read low; also: nearly all actives have a fitted effect of over 60% in size; also: potency is read from the fitted curve at half-maximal effect
Summary of the method: (§1)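 Cells exposed to compounds for 48 or 72 hr at 37 degrees Celsius. Viability read as ATP-coupled luminescence with CellTiter-Glo after 10 min at room temperature.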

HEK293 = test: as above; conditions: Five cell lines viability, CellTiter-Glo ATP luminescence, 48-72 h; max response: active compounds read low
Summary of the method: as §1

HaCat [2] = test: as above; conditions: Five cell lines viability, CellTiter-Glo ATP luminescence, 48-72 h; max response: active compounds read low
Summary of the method: as §1

KB-3-1 = test: as above; conditions: Five cell lines viability, CellTiter-Glo ATP luminescence, 48-72 h; max response: active compounds read low
Summary of the method: as §1

NIH3T3 [3] = test: as above; conditions: Five cell lines viability, CellTiter-Glo ATP luminescence, 48-72 h; max response: active compounds read low
Summary of the method: as §1

HEK293T = test: qHTS assay to identify novel small-molecules to repurpose for Merkel cell carcinoma treatment (AID 1296009); conditions: MCC and control cell lines, CellTiter-Glo viability, 72 h; at 44.8 µM (top of the series) unless noted; also: nearly all actives have a fitted effect of over 60% in size; also: potency is read from the fitted curve at half-maximal effect
Summary of the method: (§2)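 Cells were incubated with compound for 72 hr at 37 degree celsius before CellTiter-Glo addition. Luminescence was normalized with no-cell wells as full cytotoxicity and DMSO as baseline.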

MCC-13 = test: as above; conditions: MCC and control cell lines, CellTiter-Glo viability, 72 h; series mostly up to 46 µM
Summary of the method: as §2

MCC-26 = test: as above; conditions: MCC and control cell lines, CellTiter-Glo viability, 72 h; series mostly up to 46 µM
Summary of the method: as §2

MKL-1 = test: as above; conditions: MCC and control cell lines, CellTiter-Glo viability, 72 h; series mostly up to 46 µM
Summary of the method: as §2

NIH3T3 [4] = test: as above; conditions: MCC and control cell lines, CellTiter-Glo viability, 72 h; at 44.8 µM (top of the series) unless noted
Summary of the method: as §2

UISO = test: as above; conditions: MCC and control cell lines, CellTiter-Glo viability, 72 h; series mostly up to 46 µM
Summary of the method: as §2

C33A = test: Primary qHTS to identify gynecologic anti-cancer compounds using libraries of approved drugs and bioactive compounds (AID 1345084); conditions: Gynecologic cancer cell panel viability, ATPlite luminescence, 48 h; series mostly up to 57.5 µM; also: nearly all actives have a fitted effect of over 55% in size
Summary of the method: (§3)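 48 h compound exposure at 37 C, 5% CO2; five-point qHTS. ATPlite luminescence readout of cell ATP.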

CAOV3 = test: as above; conditions: Gynecologic cancer cell panel viability, ATPlite luminescence, 48 h; series mostly up to 57.5 µM
Summary of the method: as §3

HACAT [5] = test: qHTS assay to identify novel small-molecules to repurpose for Merkel cell carcinoma treatment (AID 1296009); conditions: MCC and control cell lines, CellTiter-Glo viability, 72 h; at 44.8 µM (top of the series) unless noted; also: nearly all actives have a fitted effect of over 60% in size; also: potency is read from the fitted curve at half-maximal effect
Summary of the method: as §2

MKL-2 = test: as above; conditions: MCC and control cell lines, CellTiter-Glo viability, 72 h; series mostly up to 46 µM
Summary of the method: as §2

WaGa = test: as above; conditions: MCC and control cell lines, CellTiter-Glo viability, 72 h; series mostly up to 46 µM
Summary of the method: as §2

CRL-7250 [6] = test: as above; conditions: MCC and control cell lines, CellTiter-Glo viability, 72 h; at 44.8 µM (top of the series) unless noted
Summary of the method: as §2
% is scaled to controls: 0 for no effect and ±100 for the full control effect.

CCNC(=O)CC1N=C(c2ccc(Cl)cc2)c2cc(OC)ccc2-n2c(C)nnc21 (stereo not given)
active: Potency (CRL-7250 [1]) 1640 nM | Potency (HEK293) 6510 nM
inactive: max response (CRL-7250 [1]) -29.2% and -3.83% | max response (HEK293) -10.4% | outcome (HEK293) | max response (HaCat [2]) -4.28% and 0.244% and -23.7% | max response (KB-3-1) -3.15% | outcome (KB-3-1) | max response (NIH3T3 [3]) 4.41% | outcome (NIH3T3 [3]) | outcome (HEK293T) | Potency (MCC-13) | Potency (MCC-26) | Potency (MKL-1) | outcome (NIH3T3 [4]) | Potency (UISO) | Potency (C33A) | Potency (CAOV3)

CC(C)(C)[C@]1(O)C[C@@H]2OC(=O)C[C@@]23C(=O)O[C@@H]2OC(=O)[C@H](O)C213 (stereo not given in full)
inactive: max response (CRL-7250 [1]) 2.16% | outcome (HEK293) | outcome (HaCat [2]) | outcome (KB-3-1) | outcome (NIH3T3 [3]) | outcome (HACAT [5]) | outcome (HEK293T) | Potency (MCC-13) | Potency (MCC-26) | Potency (MKL-1) | Potency (MKL-2) | outcome (NIH3T3 [4]) | Potency (UISO) | Potency (WaGa)

CC(=O)N(C)c1cccc(-c2ccnc3c(C(=O)c4cccs4)cnn23)c1
inactive: max response (CRL-7250 [1]) -13.2% | outcome (CRL-7250 [1]) | max response (HEK293) -28% and -16.5% | max response (HaCat [2]) 3.39% | outcome (HaCat [2]) | max response (KB-3-1) -3.54% | outcome (KB-3-1) | max response (NIH3T3 [3]) -0.872% and 2.98% | outcome (CRL-7250 [6]) | outcome (HACAT [5]) | Potency (MCC-13) | Potency (MCC-26) | Potency (MKL-1) | Potency (MKL-2) | Potency (UISO) | Potency (WaGa) | Potency (C33A) | Potency (CAOV3)

O=C(Oc1ccc([N+](=O)[O-])cc1)N1CCN(Cc2cccc(Oc3ccccc3)c2)CC1
inactive: max response (CRL-7250 [1]) -6.9% and 1.64% | max response (HEK293) 1.27% | max response (HaCat [2]) 0.717% and -5.04% | max response (KB-3-1) -6.21% and -13.5% | max response (NIH3T3 [3]) 0.403% | outcome (NIH3T3 [3]) | Potency (MCC-13) | Potency (MCC-26) | Potency (MKL-1) | Potency (MKL-2) | outcome (NIH3T3 [4]) | Potency (UISO) | Potency (WaGa) | Potency (C33A) | Potency (CAOV3)

Cc1ccccc1-n1c(Cn2cnc3c(N)ncnc32)nc2cccc(C)c2c1=O
inactive: outcome (HEK293) | max response (HaCat [2]) -10.3% | max response (KB-3-1) 0.515% | max response (NIH3T3 [3]) -1.65% | outcome (HEK293T) | Potency (C33A) | Potency (CAOV3)
active: Potency (CRL-7250 [1]) 833 nM | Potency (HEK293) 1480 nM | Potency (HaCat [2]) 590 nM | Potency (KB-3-1) 1320 nM | Potency (NIH3T3 [3]) 2640 nM | Potency (MCC-26) 6620 nM | Potency (UISO) 3720 nM

O=C(N[C@H]1CN2CCC1CC2)c1ccc(Cl)cc1
inactive: outcome (CRL-7250 [1]) | max response (HEK293) -12.5% | outcome (HEK293) | outcome (HaCat [2]) | outcome (KB-3-1) | max response (NIH3T3 [3]) -6.97% | outcome (NIH3T3 [3]) | outcome (CRL-7250 [6]) | outcome (HACAT [5]) | outcome (HEK293T) | Potency (MCC-13) | Potency (MCC-26) | Potency (MKL-1) | Potency (MKL-2) | outcome (NIH3T3 [4]) | Potency (UISO) | Potency (WaGa) | Potency (C33A) | Potency (CAOV3)

CCCCC(CC)COC(=O)c1ccccc1C(=O)OCC(CC)CCCC (stereo not given)
inactive: max response (CRL-7250 [1]) -5.66% | outcome (HEK293) | outcome (HaCat [2]) | max response (KB-3-1) -15.4% | max response (NIH3T3 [3]) -8.2% | outcome (HACAT [5]) inactive [at 92 µM] | outcome (HEK293T) inactive [at 92 µM] | Potency (MCC-13) | Potency (MKL-1) | Potency (MKL-2) | Potency (UISO) | Potency (WaGa) | Potency (C33A)

CCCC[N+]1(C)[C@H]2CC(OC(=O)[C@H](CO)c3ccccc3)C[C@H]1[C@H]1O[C@H]12 (stereo not given in full)
inactive: max response (CRL-7250 [1]) -3.26% | max response (HEK293) -1.83% | outcome (HaCat [2]) | max response (KB-3-1) -2.74% | max response (NIH3T3 [3]) -3.27% | outcome (HACAT [5]) | Potency (MCC-13) | Potency (MKL-1) | Potency (MKL-2) | Potency (UISO) | Potency (WaGa)

O=c1[nH]c2ccccc2n1C1CCN(Cc2ccc(-c3[nH]c4cc5ncnc5cc4nc3-c3ccccc3)cc2)CC1
active: Potency (HEK293) 18700 nM
inactive: outcome (CRL-7250 [1]) | max response (HaCat [2]) 0.8% | outcome (KB-3-1) | max response (NIH3T3 [3]) -3.31% | outcome (CRL-7250 [6]) | Potency (MCC-13) | Potency (MCC-26) | Potency (MKL-1) | Potency (MKL-2) | Potency (UISO) | Potency (WaGa)

COc1ccc2c(c1)[C@]13CCCCC1C(C2)N(C)CC3 (stereo not given in full)
inactive: max response (CRL-7250 [1]) 4.77% | outcome (HEK293) | max response (HaCat [2]) -2.03% | max response (KB-3-1) 9.18% | outcome (NIH3T3 [3]) | outcome (HEK293T) | Potency (MCC-13) | Potency (MCC-26) | Potency (MKL-1) | Potency (MKL-2) | outcome (NIH3T3 [4]) | Potency (UISO) | Potency (WaGa)

CCOC(=O)c1cncn1[C@H](C)c1ccccc1
inactive: max response (CRL-7250 [1]) 2.73% | outcome (HEK293) | outcome (HaCat [2]) | max response (KB-3-1) 6.23% | outcome (NIH3T3 [3]) | outcome (HACAT [5]) | outcome (HEK293T) | Potency (MCC-13) | Potency (MCC-26) | Potency (MKL-1) | Potency (MKL-2) | outcome (NIH3T3 [4]) | Potency (UISO) | Potency (WaGa)

CC[C@@H](C(N)=O)N1CCCC1=O
inactive: max response (CRL-7250 [1]) 0.0308% | outcome (HEK293) | outcome (HaCat [2]) | max response (KB-3-1) 6.38% | max response (NIH3T3 [3]) 1.04% | outcome (HACAT [5]) | outcome (HEK293T) | Potency (MCC-13) | Potency (MKL-1) | Potency (MKL-2) | Potency (UISO) | Potency (WaGa)

O=S(=O)(F)Cc1ccccc1
inactive: outcome (CRL-7250 [1]) | outcome (HEK293) | max response (HaCat [2]) -8.02% | max response (KB-3-1) 3.23% | max response (NIH3T3 [3]) 3.32% | outcome (CRL-7250 [6]) | outcome (HEK293T) | Potency (MCC-13) | Potency (MKL-1) | Potency (MKL-2) | Potency (UISO) | Potency (WaGa)
